From PMC7819943, “Rice protein-binding microarrays: a tool to detect cis-acting elements near promoter regions in rice” come the findings set out here.

In all, about 68,000 sequences were measured (“fluorescence intensity (a.u.)”: median about 9,100, highest 2% from about 16,000 on). This excerpt belongs to a sample that is enriched for the highest values.

The target of the assay is OsWRKY34 (Oryza sativa, UniProt Q0JBA9 1-250). Put plainly: protein-binding microarray (RPBM); PBS, 2% BSA, 51.3 ng/ul salmon testes DNA, 50 uM zinc acetate, 200 nM TF, 25 C, 1 h; high values mean tight binding. To be noted: protein: recombinant; tags: N-terminal polyhistidine and DsRed monomer fusion (pET32a); label: CyDye5-dUTP incorporated in the synthesized complementary strand; 3' TTTTT single-stranded linker to array surface; dsDNA, one strand shown. Summed up: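 Polyhistidine-tagged DsRed fusions of transcription factors, joined at the N-terminus, were expressed in E. coli BL21-CodonPlus and isolated on Ni–NTA. They were incubated at 200 nM for 1 h at 25 °C on a custom Agilent array, double-stranded and BSA-blocked, in PBS with 2% BSA, salmon testes DNA and 50 µM zinc acetate. The binding signal is per-feature fluorescence intensity (arbitrary units) read on an Axon 4000B scanner after washing.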
Chain of OsWRKY34 (Q0JBA9 entry or part of it): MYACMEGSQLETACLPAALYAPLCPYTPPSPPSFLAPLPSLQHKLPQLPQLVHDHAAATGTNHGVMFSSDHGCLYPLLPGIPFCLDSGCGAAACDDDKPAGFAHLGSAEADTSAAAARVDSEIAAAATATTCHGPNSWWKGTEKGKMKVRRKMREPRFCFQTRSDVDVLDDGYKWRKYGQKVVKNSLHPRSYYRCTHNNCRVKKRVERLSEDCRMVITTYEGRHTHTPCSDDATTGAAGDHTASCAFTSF
As for “GTTATTCAAAACTATAGTTATCTTCCGCCTATTTTTTTATCGGAGTCACCTAGTGCAG”, the binding signal was 10600 fluorescence intensity (a.u.).

Take “TTTGTGTATTATTTGTATTGTGTTTGTGAATTCAATAAATCGGAGTCACCTAGTGCAG”: the binding signal is 8800 fluorescence intensity (a.u.).

For “TAGTGTTGGTTTGATTTTTATATCACTAGAGATGAACTAACGGAGTCACCTAGTGCAG”, the binding signal was 8560 fluorescence intensity (a.u.).

Take “AGTGGGTGGTGGTGGTGGTGGTGGTGCGAGGCCGTCGCTGCGGAGTCACCTAGTGCAG”: the binding signal is 20500 fluorescence intensity (a.u.).

As for “AGTTGTTCTTCTCAGCAGGTTGCTGTCATCTTAGACTTTTCGGAGTCACCTAGTGCAG”, the binding signal was 8410 fluorescence intensity (a.u.).

“ATAAACATAAACTTCCAACATTTCCGTCACATCATTCTAACGGAGTCACCTAGTGCAG”: the binding signal is 8970 fluorescence intensity (a.u.).

On to “GTCACCAGTGTCCGCCAATAATTTGCACATCTTCTCATATCGGAGTCACCTAGTGCAG”, for which the binding signal was 10300 fluorescence intensity (a.u.).

For “GCTAGTTGTAATATACACATAATTGTTGCTTCATTTCAACCGGAGTCACCTAGTGCAG”, the binding signal was 9790 fluorescence intensity (a.u.).

Turning to “CTCGCGCGCCCCGCCCGTTTCGCCTCGGCCGCCTCCTCCACGGAGTCACCTAGTGCAG”, the binding signal is 8480 fluorescence intensity (a.u.).

Regarding “GTGGCTGCGTGTGGTGGCGTTGCACGGCTCGGGTGGGCTCCGGAGTCACCTAGTGCAG”, the binding signal was 8660 fluorescence intensity (a.u.).

Turning to “TTCGTGCACGCGGTCCATGCACCAGCCACCATTCCCTTCGCGGAGTCACCTAGTGCAG”, the binding signal was 8350 fluorescence intensity (a.u.).

Consider “TCTTTATTTACCTTTTTTTGAGTCGGACTTCTTTTTCTTTCGGAGTCACCTAGTGCAG”, for which the binding signal was 8240 fluorescence intensity (a.u.).

Consider “TCACCACCACCATCACAACCCAATCCCAATCCAAACCACCCGGAGTCACCTAGTGCAG”, for which the binding signal is 8530 fluorescence intensity (a.u.).

As to “TGTTGTTTTGGTCTACAGTTGTCTTTTGAGTTGTTGTATTCGGAGTCACCTAGTGCAG”, the binding signal is 12200 fluorescence intensity (a.u.).

With “AAGGTTGTCTTGTTTGATTAGCTATTTTCTTTGCCTGGTTCGGAGTCACCTAGTGCAG”, the binding signal was 11400 fluorescence intensity (a.u.).

Take “CCAACCACTCCATCATCATTCGCAATCCAATCTCGCTCTTCGGAGTCACCTAGTGCAG”: the binding signal was 9230 fluorescence intensity (a.u.).

On to “TTGACGCCGTTGACTTTTTAATACATGTTTGACCATTCGTCGGAGTCACCTAGTGCAG”, for which the binding signal was 44300 fluorescence intensity (a.u.).

For the sequence “ATCCACTTATATATACACACATTTGTAATTTGTATCTATACGGAGTCACCTAGTGCAG”, the binding signal is 8270 fluorescence intensity (a.u.).

In the case of “CGCTTTCCTCTGTTTCTCCGCCGCGCTCGTTCGTCGTCTCCGGAGTCACCTAGTGCAG”, the binding signal was 21400 fluorescence intensity (a.u.).

Regarding “ACACCGGCCGCCGAGCTCGCCTCCTCTCTTGTCGCCCACACGGAGTCACCTAGTGCAG”, the binding signal is 10100 fluorescence intensity (a.u.).

As to “CTACTGCTTTCTTTCTTTCTCTATTGCAGTCTACCTCCTACGGAGTCACCTAGTGCAG”, the binding signal is 11400 fluorescence intensity (a.u.).

Consider “CACACCATTTCCTTTTTCTTTAGAAAATATCACACTATCACGGAGTCACCTAGTGCAG”, for which the binding signal was 9060 fluorescence intensity (a.u.).

As for “TTTTGTCATTGTCAAATTTTGATAAGTTTGTCAAAATTTTCGGAGTCACCTAGTGCAG”, the binding signal is 9080 fluorescence intensity (a.u.).

Take “GGAGGAGCGGTGCGTGGGGTCAGCGGCCGGCGGGAGGGCACGGAGTCACCTAGTGCAG”: the binding signal was 9670 fluorescence intensity (a.u.).

For “ATGGGGTTGACTTTTTTTTAGGGATTGCTAGGTGCACCGTCGGAGTCACCTAGTGCAG”, the binding signal was 20100 fluorescence intensity (a.u.).

Turning to “TTCCTTCTTCCTTCTTTTTTTCTCTCTTCTCCTTTTTTTTCGGAGTCACCTAGTGCAG”, the binding signal is 10300 fluorescence intensity (a.u.).

With “TATATGTTTGGCGCTCAAAACCTAATAGTAGTTCTTATGTCGGAGTCACCTAGTGCAG”, the binding signal is 8300 fluorescence intensity (a.u.).

On to “TAGACTTTTTCTCACATGTTTGACCATTCGTCTTATTCAACGGAGTCACCTAGTGCAG”, for which the binding signal is 11700 fluorescence intensity (a.u.).

Regarding “GGGGTGTGTGTGCTCGGCTACTCCGGTGGGTCGGGTCTGGCGGAGTCACCTAGTGCAG”, the binding signal was 12700 fluorescence intensity (a.u.).

For the sequence “GAGGGGTTTCATTGTTATTTTTGGGTAATCCAAATTTACACGGAGTCACCTAGTGCAG”, the binding signal is 16300 fluorescence intensity (a.u.).

Consider “TTGGATTGGTTTCTTTCTGCTCTGTTGCAGCTCCGTTGTCCGGAGTCACCTAGTGCAG”, for which the binding signal is 9560 fluorescence intensity (a.u.).

For “CCTCGCTCTCCATGGTGGTGGTGGTGGTCAGGTGGTGGGGCGGAGTCACCTAGTGCAG”, the binding signal is 18800 fluorescence intensity (a.u.).

As for “GTCCTATCGCGTAGCCCACACTCCACCCTATCGCGCCTTCCGGAGTCACCTAGTGCAG”, the binding signal is 11500 fluorescence intensity (a.u.).

Take “GTAAATTATGTATGACGCGGTTGACTTTTTATTAACGTTTCGGAGTCACCTAGTGCAG”: the binding signal was 16800 fluorescence intensity (a.u.).

As to “TTGGGAGGGAGAGTGGTAAAGGGTGCTGGGGCTTTGGCTGCGGAGTCACCTAGTGCAG”, the binding signal is 8840 fluorescence intensity (a.u.).

In the case of “GCTACCATCGTCACCGCCTCAACCAAGCTACCCGTGTCTCCGGAGTCACCTAGTGCAG”, the binding signal was 10400 fluorescence intensity (a.u.).

Regarding “GACCACTAGCAGCCTCGTAACGTTTGCCTCATTTCATCAGCGGAGTCACCTAGTGCAG”, the binding signal is 10500 fluorescence intensity (a.u.).

Consider “CTTGCTGCCTGGATTTCTCCCTGTTTGCTCCCTGACGGAGCGGAGTCACCTAGTGCAG”, for which the binding signal was 9470 fluorescence intensity (a.u.).

“TCCGTGACTATGCTTCTTCTTTTCTTTAATTTTCACCAGACGGAGTCACCTAGTGCAG”: the binding signal is 8750 fluorescence intensity (a.u.).

“AATCAGATGGAGAGTTGGTTATATGGGTGTTTGGAGAGTTCGGAGTCACCTAGTGCAG”: the binding signal was 8410 fluorescence intensity (a.u.).

Turning to “ATCTCCAAAATCAGTTTAACATCGCCTAATCCACGTCGGTCGGAGTCACCTAGTGCAG”, the binding signal is 8820 fluorescence intensity (a.u.).

Turning to “TTTGCGTCGCCTTTCATTTTGGATGTTTCAATTTGAATACCGGAGTCACCTAGTGCAG”, the binding signal is 10400 fluorescence intensity (a.u.).
